Molecules are shown by their SMILES. Several values for one entry are separate records, joined by “and”; a condition that tells them apart may be missing. Equal entries are not always repeated. About 83,000 compounds went through this panel and 20% of them were active in at least one assay; those are over-represented in the sample as a whole.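 Treatment: one concentration, 48 hours, 96-well format. Scoring: percent growth, with anything below 10 considered active.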 Values without a mark were called inactive. Activity calls are given as the source filed them.

The source of these data is PubChem BioAssay (NCI).

Test systems include SR leukemia; RPMI-8226 leukemia; OVCAR-8 ovarian; OVCAR-5 ovarian; OVCAR-4 ovarian; SK-OV-3 ovarian; IGROV1 ovarian; OVCAR-3 ovarian; HS 578T breast; NCI/ADR-RES ovarian; T-47D breast; BT-549 breast; MDA-MB-435 melanoma; MCF7 breast; HCT-116 colon; HCC-2998 colon; KM12 colon; SW-620 colon.
Assay in all cases: NCI-60 one-dose screen, 48 h (100 = growth as untreated, 0 = no growth, -100 = all killed)
Details in all cases: 10 µM unless noted

As to `CCN(CC)CCO/N=C1\CC(c2ccc(OC)c(OC)c2)Oc2ccccc21` (stereo unspecified), the growth with SR leukemia is 98.5%; with RPMI-8226 leukemia, 87.8%; with OVCAR-8 ovarian, 102%; in the assay on OVCAR-5 ovarian, 95.4%; with OVCAR-4 ovarian, 96.5%; with SK-OV-3 ovarian it was 96.5%. The growth in the assay on IGROV1 ovarian is 88.8%; with OVCAR-3 ovarian, 111%; with HS 578T breast it was 90.3%; with NCI/ADR-RES ovarian, 89.6%; in the assay with T-47D breast, 89.4%; in the assay on BT-549 breast it was 94%. The growth with MDA-MB-435 melanoma was 100%; in the assay on MCF7 breast, 89.4%; with HCT-116 colon, 84.1%; in the assay with HCC-2998 colon it was 109%; in the assay on KM12 colon it was 103%.

As to `Cc1ccc(C(=O)c2ccc(C)cc2)cc1`, the growth was 84.3% and 110% in the assay on SR leukemia; 86.8% and 96.4% in the assay with RPMI-8226 leukemia; 94.3% and 109% in the assay on OVCAR-8 ovarian; 103% in the assay with OVCAR-5 ovarian; 87.2% and 117% in the assay with OVCAR-4 ovarian; 101% and 107% in the assay on SK-OV-3 ovarian. In addition, the growth in the assay on IGROV1 ovarian is 86.3% and 99%; with OVCAR-3 ovarian, 99.1% and 105%; with HS 578T breast, 101%; with NCI/ADR-RES ovarian, 93%; in the assay with T-47D breast, 90.7% and 94.9%; in the assay with BT-549 breast, 92%. The growth in the assay on MDA-MB-435 melanoma is 103% and 105%; with MCF7 breast, 99.9% and 95.3%; in the assay with HCT-116 colon, 92.5% and 98%; in the assay on HCC-2998 colon, 87.5% and 99.8%; in the assay with KM12 colon, 102% and 108%.

On to `COc1ccc(/C=N/Nc2nc3ccccc3s2)cc1`, for which the growth in the assay on SR leukemia is 87.9%; in the assay with RPMI-8226 leukemia it was 104%; in the assay on OVCAR-8 ovarian, 105%; in the assay on OVCAR-5 ovarian it was 103%; with OVCAR-4 ovarian, 87.5%; in the assay on SK-OV-3 ovarian it was 90%. Further, the growth in the assay with IGROV1 ovarian is 68.5%; in the assay on OVCAR-3 ovarian, 86.4%; in the assay on HS 578T breast, 105%; with NCI/ADR-RES ovarian it was 98.7%; with T-47D breast, 86.6%; in the assay on BT-549 breast, 97.6%. Moreover, the growth in the assay on MDA-MB-435 melanoma is 83.3%; in the assay on MCF7 breast, 61.1%; in the assay with HCC-2998 colon, 104%; in the assay with KM12 colon it was 87.6%.

Take `COCCCNC1=C(C#N)C(=O)NC(c2cccs2)S1` (stereo unspecified): the growth is 113% in the assay with SR leukemia; 122% with RPMI-8226 leukemia; 113% in the assay on OVCAR-8 ovarian; 109% in the assay on OVCAR-5 ovarian; 93% in the assay on OVCAR-4 ovarian; 101% with SK-OV-3 ovarian. For the same compound, the growth in the assay on IGROV1 ovarian was 119%; in the assay with OVCAR-3 ovarian it was 118%; with HS 578T breast it was 112%; in the assay with NCI/ADR-RES ovarian, 110%; with T-47D breast it was 89%; in the assay with BT-549 breast, 96%. Further, the growth in the assay with MDA-MB-435 melanoma is 95.9%; in the assay with SW-620 colon, 113%; in the assay with HCC-2998 colon, 108%; in the assay with KM12 colon, 108%.

For the compound `Cc1cc(-c2ccc(N=Nc3c(C)nn(-c4ccc(S(=O)(=O)O)cc4)c3O)c(C)c2)ccc1N=Nc1ccc(O)c(C(=O)O)c1`, the growth with SR leukemia was 86%; with RPMI-8226 leukemia, 81.7%; in the assay with OVCAR-8 ovarian, 95.7%; with OVCAR-5 ovarian it was 94.4%; in the assay with OVCAR-4 ovarian, 106%; with SK-OV-3 ovarian, 96.9%. The growth in the assay on IGROV1 ovarian was -9.24% (active); in the assay on OVCAR-3 ovarian, 106%; in the assay on HS 578T breast, 91.8%; in the assay with NCI/ADR-RES ovarian, 104%; with T-47D breast, 99.7%; in the assay with BT-549 breast, 98.5%. Further, the growth is 110% in the assay with MDA-MB-435 melanoma, 94% in the assay with MCF7 breast, 94% with HCC-2998 colon and 96.1% in the assay on KM12 colon.

Regarding `CCC(C)(O)CCC(C)(O)CC` (stereo unspecified), the growth in the assay with SR leukemia was 97.4%; in the assay on RPMI-8226 leukemia it was 108%; with OVCAR-8 ovarian, 102%; with OVCAR-5 ovarian, 114%; in the assay with OVCAR-4 ovarian, 111%; with SK-OV-3 ovarian it was 99%. The growth was 103% with IGROV1 ovarian; 107% in the assay with OVCAR-3 ovarian; 108% with HS 578T breast; 99.2% with NCI/ADR-RES ovarian; 96% in the assay with T-47D breast; 107% in the assay on BT-549 breast. For the same compound, the growth is 111% in the assay with MDA-MB-435 melanoma; 92.4% with MCF7 breast; 101% in the assay with HCT-116 colon; 87.7% in the assay with HCC-2998 colon; 103% with KM12 colon.

As for `O=C(O)Cc1cc(=O)[nH]n(-c2ccccc2)c1=O`, the growth is 88.9% with SR leukemia; 117% in the assay on RPMI-8226 leukemia; 90% in the assay on OVCAR-8 ovarian; 100% in the assay with OVCAR-5 ovarian; 103% in the assay with OVCAR-4 ovarian; 98% in the assay with SK-OV-3 ovarian. Also, the growth with IGROV1 ovarian was 115%; with OVCAR-3 ovarian, 110%; in the assay with HS 578T breast it was 117%; in the assay on NCI/ADR-RES ovarian it was 115%; with T-47D breast, 98.2%; with BT-549 breast it was 103%. Moreover, the growth in the assay with MDA-MB-435 melanoma is 108%; in the assay on MCF7 breast, 98.9%; with HCC-2998 colon, 106%; with KM12 colon it was 107%.

Regarding `COc1ccc2nccc(Cl)c2c1`, the growth is 101% in the assay with SR leukemia; 110% in the assay on RPMI-8226 leukemia; 108% with OVCAR-8 ovarian; 102% with OVCAR-5 ovarian; 118% in the assay on OVCAR-4 ovarian; 111% in the assay on SK-OV-3 ovarian. In addition, the growth with IGROV1 ovarian was 105%; with OVCAR-3 ovarian it was 102%; in the assay on HS 578T breast, 103%; in the assay with NCI/ADR-RES ovarian it was 104%; in the assay on T-47D breast, 122%; in the assay on BT-549 breast, 98.4%. Also, the growth is 108% in the assay on MDA-MB-435 melanoma, 98.5% with MCF7 breast, 115% with HCC-2998 colon and 92.8% in the assay on KM12 colon.
